# Assay outcomes deposited in PubChem BioAssay by Sanford-Burnham Center for Chemical Genomics.
# CF NFkB inh: inhibitors of PAF-induced NF-kB signaling, primary screen, cell-based, GFP fluorescence, uHTS; 360,000 compounds, 0.86% hits; AID 588850, 2011; KKLEB NF-kB-GFP reporter, GFP fluorescence overnight; inhibition, % at 5 µM;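 active = at least 50% inhibition at 5 µM, scaled per plate between neutral and stimulator controls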;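 note: PAF is a Pseudomonas aeruginosa culture filtrate used as stimulus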
# TROY NFkB inh: inhibitors of TROY-driven NF-kB signaling, primary screen, Q293 LMP1-TROYcd cells, NF-kB luciferase, uHTS; Q293 LMP1-TROYcd NF-kB luciferase reporter, 4 h; inhibition, % at 10 µM; 360,000 compounds, 0.98% hits;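 active = compounds whose plate-normalised and pattern-corrected inhibition of the luciferase reporter signal at the single screening dose is 50% or more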
# TWEAK Fn14 block: inhibitors of TWEAK-Fn14 signaling, primary screen, luciferase reporter cells, uHTS; TWEAK-stimulated Fn14 reporter cells, luciferase luminescence, 8 h; 360,000 compounds, 2% hits; AID 1159606, 2016; inhibition, % at 10 µM; in the data active = inhibition above about 50%
# KKLEB cytotox: cytotoxicity in KKLEB CF airway cells, primary screen, cytotoxicity control for CF NF-kB inhibitor project, cell-based, uHTS, fluorescence assay plates. KKLEB CF airway cells viability, ATPlite luminescence, overnight; active compounds read low; cells stimulated with P. aeruginosa culture filtrate. activity change (cytotoxicity), % at 5 µM. 360,000 compounds, 0.36% hits. AID 602141, 2011;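 active = corrected activity change at or below -50% at 5 µM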
# Peg3 prom inh: Peg3 promoter-driven luciferase inhibitors, primary screen, cell-based, HeLa, luciferase luminescence; 360,000 compounds, 1.7% hits; HeLa PEG-Prom luciferase reporter, overnight; inhibition, % at 20 µM;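 active = inhibition of at least 50% at 20 µM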
# HIF-2a inh: HIF-2a reporter inhibitors, primary screen, luminescence, 786-0 RCC cells; 786-0 RCC cells HIF-2a reporter, luciferase luminescence, overnight; inhibition, % at 18.8 µM; 360,000 compounds, 0.72% hits;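 active = inhibition of the luminescence signal of 40% or more relative to plate controls, in a single-dose primary screen at 18.75 µM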
# Numbers stand for hits; i = inactive; nt = not tested or not shown. In the library only some 3.9% were active in any assay of this set; here they are far more common.
SMILES,CF NFkB inh,TROY NFkB inh,TWEAK Fn14 block,KKLEB cytotox,Peg3 prom inh,HIF-2a inh
Cc1ccc(Nc2nc(-c3c(C)nc4ccccn34)cs2)cc1,i,59,95,i,i,i
Cc1ccc(C(=O)N/N=C\c2c(C)nn(-c3ccccc3)c2Cl)cn1,i,i,i,i,i,i
COc1ccc(OC2C(=O)N(Cc3ccc4c(c3)OCO4)C2c2cccs2)cc1 (centres undefined),i,i,61.0,i,i,i
Cc1ccc(Cc2c(-c3ccccc3)nc3c4ccccc4ccn23)cc1,nt,67.3,58.5,nt,nt,i
CC(C)(CC(=O)N1CCN(c2ccc(Cl)cc2)CC1)CC1=NS(=O)(=O)c2ccccc2N1,i,i,54,i,i,i
Cc1nn(S(=O)(=O)c2cccs2)c(C)c1Sc1ccc([N+](=O)[O-])cc1,i,i,50,i,i,i
Brc1ccccc1-c1nnc2sc(Cc3ccccc3)nn12,i,i,i,i,i,i
C[C@H](CO)N1C[C@H](C)[C@@H](CN(C)C(=O)c2ccc3c(c2)OCO3)Oc2cc(/C=C/c3ccccc3)ccc2S1(=O)=O,i,i,i,i,62,i
Clc1ccc(-c2csc3ncnc(Cl)c23)cc1,i,i,i,i,i,i
COc1ccc(CN=C2NN=C(c3cccc(OC)c3)CS2)cc1,i,i,i,i,i,i
COc1ccc(CN(C)C(=O)c2cccc(NC(=O)CC3SC(N4CCCCC4)=NC3=O)c2)c(OC)c1 (centres undefined),i,i,74,i,54,i
CN1CCN(c2ccc(S(=O)(=O)N3CCCCC3)cc2NC(=O)/C=C/c2ccc(OC(F)F)cc2)CC1,i,i,i,i,76,i
Cc1ccc(-c2noc(CNC(=O)c3ccc4c(c3)OCO4)n2)cc1,i,i,i,i,i,i
COc1ccc(C)cc1NC(=O)COC(=O)C1COc2ccccc2O1 (centres undefined),i,i,i,i,i,i
O=C(N/N=C/c1cccc(F)c1)c1c(O)c2ccccc2[nH]c1=O,65,i,58,-64,i,i
Cc1sc2ncnc(N3CCC(C(=O)NNC(=O)COc4ccc(Br)cc4)CC3)c2c1C,i,74,88,i,i,i
O=C(NNS(=O)(=O)c1ccc(F)cc1)c1ccc2c(c1)OCO2,i,i,i,i,i,i
CN(C)CCCN(C(=O)c1sc2ccccc2c1Cl)c1nc2c(F)cccc2s1,i,i,i,i,i,i
O=C(Nc1nc2ccc(Cl)cc2s1)c1ccco1,i,i,58,i,i,i
CCOc1cc(/C=N/NC(=O)c2ccc(CN3CCOCC3)cc2)ccc1OCc1ccccc1,i,51,70,i,i,i
COCCn1c(C)cc(C2=NNC(=Nc3ccccc3)SC2)c1C,i,82,76,i,i,i
Cc1cccc(C(=O)Nc2cccc(C(=O)N/N=C/c3ccncc3)c2)c1,i,i,i,i,i,i
CC(CCc1ccccc1)NC(=O)COC(=O)c1ccccc1Br (centres undefined),i,i,i,i,i,i
CCCOc1cccc(C(=O)Nc2ccc(Br)cc2F)c1,i,i,i,i,i,i
COc1ccccc1S(=O)(=O)Cc1ccc(C(=O)NCCN2CCCCCC2)o1,i,i,i,i,i,i
SMILES,CF NFkB inh,TROY NFkB inh,TWEAK Fn14 block,KKLEB cytotox,Peg3 prom inh,HIF-2a inh
COc1ccc2c(c1)[nH]c1c(=O)n(/N=C/c3ccc(OC)c(CN4CCCC4)c3)cnc12,i,i,i,i,i,i
CCCCNC(=O)N1CCN(Cc2ccc(F)cc2)CC1,i,i,i,i,i,i
COc1ccc(Nc2ncc(C(=O)N3CCC(C(N)=O)CC3)c3ccccc23)cc1,i,i,i,i,i,i
CCN(CC)S(=O)(=O)c1ccc(OC)c(NC(=O)CCS(=O)(=O)Cc2ccccc2)c1,i,i,i,i,i,i
O=C(Nc1ccc(-n2cnnn2)cc1)c1cn2ccccc2n1,i,i,i,i,i,i
COC(=O)C1=C(C)N(Cc2ccccc2)C(=NCc2cc(OC)c(OC)c(OC)c2)N[C@H]1c1cccc(F)c1,i,i,i,i,i,i
CC1=CC(C)(C)Nc2ccc(C)cc21,i,i,i,i,i,i
